Pf Dd2 growth: inhibitors of Plasmodium falciparum Dd2 growth; P. falciparum Dd2 growth, SYBR Green, 72 h; Potency, µM (doses to about 28.9 µM), actives largely listed as inhibitors; 120,000 tested, 4.3% active; AID 1347417; active means well fitted inhibition curve with a large enough effect; further: nearly all actives have a fitted effect of over 65% in size
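Readout: SYBR Green fluorescence, 485 nm excitation, 535 nm emission, after ~16 h lysis at 37C. Before that, Dd2-infected red cells (2.5% hematocrit) grew 72 h with compound, 29 uM top final concentration.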
Of the large screens only hits and unclear results are named; the others gave an inactive call. This is one part of a sample in which hits are shown more often than they occur.

Cc1ccc(CNc2nc3ccccc3c3nc(-c4cccc(C)c4)nn23)cc1	none
CCOC(=O)C1(Cc2ccccc2C(F)(F)F)CCN(C(C)Cc2cccc(C)n2)CC1 (stereo not drawn)	Pf Dd2 growth 13µM
COC(=O)CSc1nnc2n(-c3ccccc3)c(=O)c3c4c(sc3n12)COC(C(C)C)C4 (stereo not drawn)	none
CN(C)c1ccc(C(=O)N2CCN(c3cc(-c4ccc(Cl)cc4)[nH]n3)CC2)cc1	none
CCN(Cc1ccccc1)Cc1c(O)ccc2c(=O)c(-c3ccccc3)c(C(F)(F)F)oc12	Pf Dd2 growth 6.3µM
CC[C@H]1CN(C(=O)c2ccnc(Cl)c2)CC[C@H]1CC(=O)Nc1ccccc1	none
Cc1ccc(-n2ccnc2-c2cc3n(n2)CCNC3)cc1N1CCCC1=O	none
CC1(c2cccnc2)N(Cc2ccccc2)C(=O)OC12CCN(C(=O)COc1ccccc1)CC2 (stereo not drawn)	Pf Dd2 growth 6.3µM
O=C(N[C@H]1CO[C@H]2[C@@H]1OC[C@@H]2Nc1nccc(-c2ccc(-c3ccccc3)cc2)n1)C1CC1	none
COC(=O)CCNC(=O)C1c2ccccc2C(=O)N(Cc2ccco2)C12CCCCC2 (stereo not drawn)	none
C[C@H]1[C@@H]2[C@@H](O)[C@H]([C@H](C)C(=O)N3CCCCC3)CC[C@@]2(C)CC[C@@H]1NS(C)(=O)=O	none
COc1ccc(NC(=O)Nc2ccc(C)n(CC(=O)O)c2=O)cc1	none
Cn1c(C(=O)NC2CCN(Cc3ccccc3)CC2)cc2c1CCN(Cc1ccccc1)C2	none
CCCN(CC1CCOC1)S(=O)(=O)c1ccc(Cl)c(C)c1 (stereo not drawn)	none
N#Cc1cccc(NC(=S)N[C@H]2CO[C@H]3[C@@H]2OC[C@@H]3n2nnnc2Oc2ccc3c(c2)OCO3)c1	none
CCn1cnc(NC(=O)NC2CCN(Cc3cccnc3)CC2)n1	none
c1cc(CN2CCNc3cc(-c4ccsc4)ncc3C2)ccn1	none
COc1cc(OC)c(NC(=O)CCc2nc(C3=CCN(Cc4cccc(Cl)c4)CC3)no2)cc1Cl	none
O=C(NCCc1cnc[nH]1)c1ccc2nc(-c3ccc(F)cc3)cn2c1	Pf Dd2 growth 10µM
Cn1ccnc1C(=O)N1CCC(Oc2cccc(F)c2)C1 (stereo not drawn)	Pf Dd2 growth 7.9µM
CCCCn1cc(S(=O)(=O)c2ccc(F)cc2)c(=O)c2ccccc21	none
CS(=O)(=O)N1CC2(CCCN2Cc2cccc(C(N)=O)c2)Cc2ccccc21 (stereo not drawn)	Pf Dd2 growth 14µM
COc1cccc(-c2nc(N3CCOCC3)cc3c2CN(CC(F)(F)F)C3=O)c1OC	none
COCCNc1nc2c(S(=O)(=O)c3ccccc3)nnn2c2ccc(Cl)cc12	none
COCCOC(=O)C1=C(C)N=C2SC=C(CC(=O)N3CCOCC3)N2C1c1ccc(C)cc1C (stereo not drawn)	none
O=C(Cc1ccc(Cl)cc1)Nc1ccc2oc(-c3ccccc3F)nc2c1	none
COc1ccc(C(=O)N2CCC3(CC2)CC(c2ccccc2)=NO3)cc1	none
O=C(O)c1cc(Br)cc(S(=O)(=O)N2CCOCC2)c1	none
COc1cccc(-c2cc3c(=O)n(CCNC(=O)c4cc(C)cc(C)c4)ccn3n2)c1	none
O=C(Nc1cccc(NC(=O)c2ccccc2F)c1)c1ccccc1	none
O=C(C1CC1)N1CC2(CCCN2Cc2cccnc2)Cc2ccccc21 (stereo not drawn)	Pf Dd2 growth 10µM
COc1ccc(-n2c(SCCC(C)C)nc3sc4c(c3c2=O)CC(C(C)C)OC4)cc1 (stereo not drawn)	none
COc1ccc(CN2C=C(C(=O)OCc3noc(-c4ccc(C)cc4)n3)C(C)=NS2(=O)=O)cc1	Pf Dd2 growth 11µM
O=C(NC1CC1)c1ccn2nccc2c1	none
CCC(CC)c1cc([C@H]2CN3CC[C@H]2C[C@@H]3CNC(=O)c2cccs2)nc(-c2ccncc2)n1	Pf Dd2 growth 0.25µM
CCn1ccc(C(=O)N2CCC(Oc3ccccc3)C2)n1 (stereo not drawn)	none
Cn1cccc1-c1cc2n(n1)CCC(=O)N2CCCC(=O)NCc1ccc(F)cc1	none
CCOC(=O)C1(Cc2ccccc2C(F)(F)F)CCN(Cc2ccccn2)CC1	Pf Dd2 growth 6.3µM
Cc1ccccc1C(=O)N(Cc1sccc1C)C1CCS(=O)(=O)C1 (stereo not drawn)	none
CC(C)COc1cc(=O)n2c(c1C(=O)NC1CCCCC1)CCCCC2	none
COc1ccc(-c2cc(-c3cn[nH]c3)c3cncn3c2)cn1	none
CC1=NS(=O)(=O)N(Cc2ccccc2)C=C1C(=O)OCc1nc(-c2ccc(F)cc2)no1	none
CCCCN1CCc2nc(N3CCN(C)CC3)ncc2C1	none
COc1cc2c(cc1OCc1ccccc1)NC(=O)C21CCN(Cc2ccncc2)CC1	Pf Dd2 growth 12.6µM
CCN(C(=O)c1oc2ccc(S(=O)(=O)N3CCCCCC3)cc2c1C)c1ccccc1	none
Cc1ccc(CO)cc1Nc1ncnc2onc(-c3ccc(F)cc3)c12	none
Cc1cn2nc(C(=O)NCc3ccccn3)cc2c(N2CCCC2)n1	none
COc1cccc(CN2C(=O)OC3(CCN(C(C)=O)CC3)C2(C)c2cccnc2)c1 (stereo not drawn)	none
COc1cccc(-c2nc(N3CCOCC3)cc3c2CN(CC2CC2)C3=O)c1OC	none
Cc1cn2nc(C(=O)NCc3ccccc3C(F)(F)F)cc2c(N2CCSCC2)n1	none
CCCOc1cccc(C2c3c(oc4ccc(F)cc4c3=O)C(=O)N2CCCN2CCOCC2)c1 (stereo not drawn)	Pf Dd2 growth 6.3µM
COc1cncc(Nc2cnc3ccc(N(C)Cc4ccc(F)cc4)nn23)c1	none
CC(C)C(=O)N1CC[C@H](CO)[C@H](NC(=O)C2CC2)C1	none
O=C(c1cccnc1)N1CCC2(CC1)NCCc1c2[nH]c2ccccc12	none
N#Cc1ccc(CN2CC[C@@H]3OCC(=O)N(c4ccccc4)[C@H]3CC2)cc1	none
CCN1CCN(CC(=O)N2CC(C)(C)[C@@](C)(O)C2)CC1	none
O=C1NCCCCCCN(C(=O)Cc2ccccc2)[C@@H]2C[C@@H](c3nc(-c4cccnc4)no3)C[C@H]12	none
CCOc1ccccc1NC(=O)N1CCC(c2cc(-c3cccc(OC)c3)n[nH]2)CC1	none
O=C(C1CCCCC1)N1Cc2[nH]cnc2C[C@H]1c1nc(-c2ccc3ccccc3c2)no1	none
NC(=O)c1cccc(CN2CCCC23Cc2ccccc2NC3=O)c1 (stereo not drawn)	none
COCCn1c(=N)c(C(=O)NC2CCCC2)cc2c(=O)n3cc(C)ccc3nc21	none
Cc1cccc(CN2C(=O)CN=C(c3ccccc3)c3ccccc32)c1	none
COc1cc(NC(=O)c2cc3c(N4CCSCC4)nc(C)cn3n2)cc(OC)c1OC	none
COc1ccc(S(=O)(=O)N2C[C@@H](F)C[C@H]2C(=O)N2CCCCC2)cc1	none
CCOC(=O)c1ccccc1NC(=O)Cn1c(N2CCc3ccccc3C2)nc(C)cc1=O	none
Cn1c(=O)n(C)c2cc(N3CCOCC3)c(NS(=O)(=O)c3ccc(F)cc3)cc21	none
CN(Cc1ccccc1)C(=O)[C@H]1O[C@H](CCN2CCN(c3ccccc3)CC2)CC[C@@H]1O	Pf Dd2 growth 4.5µM
CCC1(N2CCN(C(=O)COc3cccc(Cl)c3)CC2)CCN(C(=O)NC)C1 (stereo not drawn)	Pf Dd2 growth 10µM
Cc1sc2ccn(C)c(=O)c2c1C(=O)NC1CCN(Cc2ccccc2)CC1	none
CC(=O)c1cccc(NC(=O)NC[C@H]2C[C@@H]3CCN2C[C@@H]3c2cc(-c3cccs3)nc(C)n2)c1	none
OCC1(Cc2ccccc2C(F)(F)F)CCNCC1	none
Cc1ccc(-c2nnc(SCC(=O)N3CCc4ccccc43)o2)cc1	none
Cc1ncc2c(n1)C[C@@H]1CC[C@H]2N1C(=O)COc1ccccc1	none
COc1ccc(-c2cn3c(n2)CO[C@@H](CNCc2ccc(Cl)cc2)C3)cc1	none

Source: PubChem BioAssay (National Center for Advancing Translational Sciences (NCATS))
